Screening data: PubChem, Broad Institute
Shown are actives, neighbours in structure and some others; about 4% of the full set was active somewhere.
ERAP1 HTS inh: ERAP1 (human) enzyme inhibition | recombinant ERAP1, Leu-AMC fluorescence, 60 min | 0.15% of 340,000 active | AID 652197 | inhibition, % at 10.7 µM | Q9NZ08;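 active = mean replicate inhibition of at least 30%, or all replicates individually reaching that 30% level; inactive = mean below 30% and not every replicate reaching it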
Target sequence (Q9NZ08 whole entry, looked up): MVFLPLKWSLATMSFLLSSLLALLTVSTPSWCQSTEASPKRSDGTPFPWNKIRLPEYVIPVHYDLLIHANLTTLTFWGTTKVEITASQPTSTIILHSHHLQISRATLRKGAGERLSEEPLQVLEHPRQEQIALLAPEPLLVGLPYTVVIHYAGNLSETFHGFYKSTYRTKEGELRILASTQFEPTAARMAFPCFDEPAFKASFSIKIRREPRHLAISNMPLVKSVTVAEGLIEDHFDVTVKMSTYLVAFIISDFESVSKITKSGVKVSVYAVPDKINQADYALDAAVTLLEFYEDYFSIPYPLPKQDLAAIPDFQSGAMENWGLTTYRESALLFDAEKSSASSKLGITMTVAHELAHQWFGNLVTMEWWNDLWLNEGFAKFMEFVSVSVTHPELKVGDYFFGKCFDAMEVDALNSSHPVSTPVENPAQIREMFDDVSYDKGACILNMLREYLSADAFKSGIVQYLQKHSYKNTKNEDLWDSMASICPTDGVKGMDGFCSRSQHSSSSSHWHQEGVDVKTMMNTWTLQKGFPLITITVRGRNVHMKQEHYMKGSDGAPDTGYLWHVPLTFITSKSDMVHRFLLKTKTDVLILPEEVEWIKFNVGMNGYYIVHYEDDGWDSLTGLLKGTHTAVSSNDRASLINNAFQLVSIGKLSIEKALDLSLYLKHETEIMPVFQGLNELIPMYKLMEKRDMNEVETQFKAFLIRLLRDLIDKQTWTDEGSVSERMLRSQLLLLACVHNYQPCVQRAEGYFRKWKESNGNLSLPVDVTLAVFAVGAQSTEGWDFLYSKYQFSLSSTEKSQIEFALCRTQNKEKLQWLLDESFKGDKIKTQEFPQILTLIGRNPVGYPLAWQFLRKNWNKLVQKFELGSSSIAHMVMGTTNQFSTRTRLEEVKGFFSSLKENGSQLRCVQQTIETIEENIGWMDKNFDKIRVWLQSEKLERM
FGF22 binding: binders of recombinant human FGF22 by thermal shift; SYPRO orange fluorescence; percent of sucrose octasulfate shift, DMSO zero; activity (Tm shift, normalised), % at 9.99 µM; 1.5% of 340,000 active;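 active = mean Tm shift, scaled 0 neutral to 100 positive control, at about 1.3% or above, every replicate too, limit read from the data; inconclusive = no clear call, values can overlap the other calls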
RAD52 inh: blocks human RAD52 DNA annealing | P43351 | recombinant RAD52 DNA annealing, FRET fluorescence | inhibition, % at 18.7 µM | 0.46% of 360,000 active;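 active = every replicate showing at least 50% inhibition; inconclusive = mean inhibition at least 50% but not in every replicate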
AF4-AF9 inh: inhibitors of human MLL-AF4/AF9 interaction | P42568 | AlphaScreen, biotin-AF4 peptide binding to FLAG-AF9 | inhibition, % at 10 µM | 0.47% of 350,000 active | AID 651704;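 active = every replicate reaching a set inhibition limit, whatever the replicate mean, cut at about 25% in these data; inconclusive = mean inhibition reaches that limit but some replicates miss it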
DENV2 CPE: DENV2-induced cell death inhibition; DENV2-infected cells, cytopathic effect rescue, plate reader; 1.7% of 350,000 active; CPE inhibition, % at 9.99 µM; in the data active = CPE inhibition above about 20%, passing the limit was not always enough; inconclusive = no clear call, values can overlap the other calls; tested in BHK-21 cells
A number is an active result; i = inactive; ? = inconclusive; nt = no result given; ! = not active in a repeat.

SMILES | ERAP1 HTS inh | FGF22 binding | RAD52 inh | AF4-AF9 inh | DENV2 CPE
C[C@@H]1CN([C@@H](C)CO)C(=O)c2cccc(NS(=O)(=O)c3ccc(Cl)cc3)c2O[C@@H]1CN(C)C(=O)NC1CCCCC1 | i | i | i | i | i
CN1[C@H](C(=O)NC2Cc3ccccc3C2)[C@@H](CO)[C@@H]2Cn3c(ccc(C4=CCCC4)c3=O)[C@@H]21 | i | i | i | i | i
O=C(NC1CCCC1)N1CCCCN2[C@H](CO)[C@H](c3ccc(/C=C/c4ccccc4)cc3)[C@@H]2C1 | nt | nt | i | nt | nt
COc1ccc(S(=O)(=O)Nc2ccc3c(c2)C(=O)N([C@@H](C)CO)C[C@H](C)[C@@H](CN(C)C(=O)Cc2ccccc2)OCCCC[C@H](C)O3)cc1 | i | i | i | i | 68
C/C=C/c1ccc2c(c1)O[C@H](CN(C)C(=O)NCCC)[C@@H](C)CN([C@H](C)CO)S2(=O)=O | i | i | i | i | i
O=C(Nc1ccc(Cl)cc1)N1[C@@H]2CNC[C@H]1C2c1ccc(-c2ccccc2)cc1 (stereo not given in full) | i | nt | 57.6! | i | i
O=C(CN1CCOCC1)N1CC(=O)N2[C@H](C1)[C@H](c1ccc(-c3cccc(F)c3)cc1)[C@@H]2CO | i | nt | i | i | i
CCOc1ccc(NC(=O)Nc2ccc(NC(C)=O)cc2)cc1 | i | i | i | i | i
CN=C(NC(=O)Nc1c(C)cccc1C)NC(=O)Nc1c(C)cccc1C | i | 43.7 | i | i | i
Cc1ccc(C(=O)Nc2c(C)cc(-c3ccccc3)oc2=O)cc1 | i | 43.1 | i | i | i
COc1ccc(-c2nc(CN3CCC(C(=O)N4CCOCC4)CC3)c(C)o2)c(OC)c1 | i | i | i | i | 43.6
CC(C)NC(=O)N(C)C[C@@H]1OCCCC[C@H](C)Oc2ccc(N(C)C)cc2C(=O)N([C@H](C)CO)C[C@@H]1C | i | i | i | i | i
Cc1c(C#N)c(O)n(CCO)c(=O)c1N=Nc1ccc(S(N)(=O)=O)cc1 | i | i | i | i | 45.2
CC(CNC(=O)Cn1ccc(NC(=O)OCc2ccccc2)nc1=O)c1ccccc1 (stereo not given) | i | i | i | i | 36
Cc1ccccc1-c1ccc([C@@H]2[C@H](CO)N3C(=O)CN(C(=O)c4ccncc4)C[C@@H]23)cc1 | i | i | i | i | i
CCc1ccccc1NC(=S)NC1CC2CCC(C1)N2Cc1ccc(F)cc1 (stereo not given) | i | 1.5 | i | i | nt
COc1ccccc1NC(=O)N(C)C[C@H]1Oc2ncc(Br)cc2C(=O)N([C@@H](C)CO)C[C@H]1C | i | i | i | i | i
O=C(NP(=O)(N1CCCC1)N1CCCC1)C1=C(N2CCOCC2)/C(=C/c2cccc([N+](=O)[O-])c2)CC1 | i | 44 | i | i | i
CCc1cccc(C)c1NC(=S)NCCc1c(C)[nH]c2ccc(C)cc12 | i | i | i | 44.3 | ?
CN(Cc1nc2ccccc2c(=O)[nH]1)C(=O)c1cccc(S(=O)(=O)N2CCc3ccccc32)c1 | i | i | i | i | 44
O=C(Nc1cccc(-n2cnnn2)c1)C1CCCN(C(=O)Cc2cccc(Cl)c2)C1 (stereo not given) | i | i | i | i | 60.5
O=C(Nc1ccc(C2=NCCN2)cc1)c1ccc(C(=O)Nc2ccc(C3=NCCN3)cc2)c(Cl)c1 | i | i | 73 | i | i
C[C@H](CO)N1C[C@H](C)[C@@H](CN(C)C(=O)c2ccccc2)OCCCC[C@H](C)Oc2ccc(NC(=O)Nc3ccc(F)cc3)cc2C1=O | i | i | i | i | i
COC(=O)C[C@@H]1C=C[C@H](NS(=O)(=O)c2ccccc2F)[C@H](CO)O1 | i | i | i | i | i
CO[C@@H]1CN(C)C(=O)c2ccc(NC(=O)Nc3ccc(Cl)cc3)cc2OC[C@H](C)N(C(=O)Nc2c(C)noc2C)C[C@@H]1C | i | i | i | i | i
SMILES | ERAP1 HTS inh | FGF22 binding | RAD52 inh | AF4-AF9 inh | DENV2 CPE
CC(=O)N(C)C[C@H]1Oc2cc(-c3ccc(C#N)cc3)ccc2S(=O)(=O)N([C@H](C)CO)C[C@@H]1C | i | i | i | i | i
CN1CCCC1c1cccnc1 (stereo not given) | i | i | i | i | 117
Cc1ccc(S(=O)(=O)Nc2ccc3c(c2)C(=O)N([C@H](C)CO)C[C@@H](C)[C@H](CN(C)C(=O)NC2CCCCC2)O3)cc1 | i | i | i | i | 41
CCCNC(=O)N1CCC2(CC1)CN(C(=O)COC)[C@@H](CO)c1c2c2ccc(OC)cc2n1C | i | i | i | i | i
CC(=O)NC[C@H]1[C@@H](c2ccc(-c3ccccc3)cc2)[C@@H](CO)N1C(=O)C1CCC1 | i | i | i | i | 31
CC(=O)NC[C@@H]1[C@@H](c2ccc(-c3ccccc3F)cc2)[C@@H](CO)N1C(C)=O | i | i | i | i | 20
O=C(C[C@@H]1CC[C@@H]2[C@H](COC[C@@H](O)CN2Cc2ccc(F)cc2)O1)N1CCc2ccccc2C1 | i | i | i | i | i
O=c1c2ccccc2c(/C=N/c2n[nH]c(CCCO)n2)c(O)n1-c1ccccc1Cl | i | 43 | i | i | i
COc1ccccc1Nc1nc2cc(C)ccc2cc1C#N | i | 43 | i | i | i
O=C(C1CCCC1)N1CC(=O)N2[C@H](CO)[C@H](c3ccc(C#Cc4cccc(F)c4)cc3)[C@@H]2C1 | i | nt | i | i | i
CCC(=O)N1CC2(C1)[C@@H](c1ccc(-c3ccccc3C)cc1)[C@@H](CO)N2C(=O)CC | i | nt | i | i | 36.8
CS(=O)(=O)N1CCC(C(=O)NCc2ccccc2)CC1 | i | 44 | i | i | i
CC(C)NC(=O)Nc1cccc2c1O[C@H](CN(C)Cc1ccc(C(=O)Nc3ccccc3N)cc1)[C@H](C)CN([C@@H](C)CO)C2=O | i | i | i | i | 21
O=C(/C=C/c1ccccc1)Nc1ccc2c(c1)C(=O)NC2=O | i | i | i | 50.1 | i
COc1ccc(OCCN2C(=O)NC3(CCc4ccccc4C3)C2=O)cc1 (stereo not given) | i | 44 | i | i | nt
COc1ccc(NC(=O)Nc2ccc3c(c2)[C@@H]2C[C@H](CC(=O)NCc4ccccn4)O[C@@H](CO)[C@@H]2O3)cc1 | i | i | i | i | i
Cc1ccc(S(=O)(=O)Nc2ccc3c(c2)C(=O)N([C@@H](C)CO)C[C@@H](C)[C@H](CN(C)Cc2ccncc2)OCCCC[C@@H](C)O3)cc1 | i | i | i | i | i
CN(C)c1ccc(C=c2c3ccccc3n3c2cc(-c2ccc(Cl)cc2)[n+]3C)cc1 | i | i | i | 58 | i
COc1ccc2c3c(n(C)c2c1)[C@H](CO)NCC31CCN(CC2CC2)CC1 | i | i | 62.8 | i | i
CO[C@H]1CN(C)C(=O)c2ccc(NC(=O)c3nc4ccccc4s3)cc2OC[C@H](C)N(Cc2cncnc2)C[C@H]1C | i | i | i | i | i
COc1cccc(C(=O)NCC(=O)NNc2ncnc(N)c2[N+](=O)[O-])c1 | i | 43 | i | i | i
CN(C)c1ccc(C=c2c3cc([N+](=O)[O-])ccc3n3c2cc(-c2ccccc2)[n+]3C)cc1 | i | i | 100 | 55 | ?
